# From paper PMC7862700, “An all-to-all approach to the identification of sequence-specific readers for epigenetic DNA modifications on cytosine”
# Experiments:
# Test in all cases: DAPPL (digital affinity profiling via proximity ligation, sequencing); 10 mM Tris-HCl pH 7.5, 50 mM NaCl, 1 mM DTT, 4% glycerol, room temperature, 30 min; GST-TFs on glutathione beads, 16-mer random dsDNA library, 0.1% formaldehyde crosslink after washing; high values mean tight binding
# Conditions in all cases: protein: recombinant; tags: N-terminal GST; dsDNA, one strand shown
# FLI1 = target: T1, FLI1 (Homo sapiens, UniProt Q01543 1-452)
# T1 sequence: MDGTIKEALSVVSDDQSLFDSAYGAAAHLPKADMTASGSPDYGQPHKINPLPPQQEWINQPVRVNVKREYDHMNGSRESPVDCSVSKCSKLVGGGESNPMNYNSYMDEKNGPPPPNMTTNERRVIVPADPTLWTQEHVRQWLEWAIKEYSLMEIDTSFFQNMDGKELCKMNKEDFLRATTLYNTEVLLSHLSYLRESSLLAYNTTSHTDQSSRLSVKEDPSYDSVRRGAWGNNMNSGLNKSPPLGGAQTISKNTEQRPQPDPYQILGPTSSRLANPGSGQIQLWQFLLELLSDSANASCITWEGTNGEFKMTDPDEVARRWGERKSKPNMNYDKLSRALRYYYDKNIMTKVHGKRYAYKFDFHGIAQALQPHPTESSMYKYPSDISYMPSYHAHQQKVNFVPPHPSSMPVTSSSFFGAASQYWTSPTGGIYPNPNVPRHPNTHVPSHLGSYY
# Method in brief: (§1)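 After expression in yeast as GST fusions, human transcription factors were bound to glutathione beads, DNA-barcoded and mixed with a tag-only sample. The pools were incubated with 200 nmole of a 16-mer random double-stranded DNA library in Tris/NaCl/DTT/glycerol buffer (30 min, room temperature), washed and crosslinked with 0.1% formaldehyde. Proximity ligation with BsaI/T4 ligase ran for 1 h at 37 °C, before PCR amplification and sequencing on an Illumina NextSeq500. Binding signal is a hexamer's read frequency for a factor divided by its frequency for the tag-only sample.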
# ELK1 = target: T2, ELK1 (Homo sapiens, UniProt P19419 1-428)
# T2 sequence: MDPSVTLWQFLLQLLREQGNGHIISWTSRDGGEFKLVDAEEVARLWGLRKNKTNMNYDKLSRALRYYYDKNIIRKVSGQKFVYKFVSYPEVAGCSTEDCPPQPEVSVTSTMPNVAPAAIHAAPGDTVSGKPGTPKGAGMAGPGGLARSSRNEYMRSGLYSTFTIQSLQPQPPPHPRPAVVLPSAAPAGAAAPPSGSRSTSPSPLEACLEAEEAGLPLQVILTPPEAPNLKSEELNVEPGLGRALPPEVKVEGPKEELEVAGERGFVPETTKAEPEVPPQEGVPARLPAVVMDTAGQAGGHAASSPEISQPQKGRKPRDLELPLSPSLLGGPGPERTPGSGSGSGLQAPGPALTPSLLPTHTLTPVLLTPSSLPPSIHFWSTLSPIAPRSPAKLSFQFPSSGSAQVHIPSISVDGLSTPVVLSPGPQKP
# Method in brief: as §1
# ELF1 = ELF1 (Homo sapiens, UniProt P32519 1-619)
# ELF1, sequence (P32519 whole entry): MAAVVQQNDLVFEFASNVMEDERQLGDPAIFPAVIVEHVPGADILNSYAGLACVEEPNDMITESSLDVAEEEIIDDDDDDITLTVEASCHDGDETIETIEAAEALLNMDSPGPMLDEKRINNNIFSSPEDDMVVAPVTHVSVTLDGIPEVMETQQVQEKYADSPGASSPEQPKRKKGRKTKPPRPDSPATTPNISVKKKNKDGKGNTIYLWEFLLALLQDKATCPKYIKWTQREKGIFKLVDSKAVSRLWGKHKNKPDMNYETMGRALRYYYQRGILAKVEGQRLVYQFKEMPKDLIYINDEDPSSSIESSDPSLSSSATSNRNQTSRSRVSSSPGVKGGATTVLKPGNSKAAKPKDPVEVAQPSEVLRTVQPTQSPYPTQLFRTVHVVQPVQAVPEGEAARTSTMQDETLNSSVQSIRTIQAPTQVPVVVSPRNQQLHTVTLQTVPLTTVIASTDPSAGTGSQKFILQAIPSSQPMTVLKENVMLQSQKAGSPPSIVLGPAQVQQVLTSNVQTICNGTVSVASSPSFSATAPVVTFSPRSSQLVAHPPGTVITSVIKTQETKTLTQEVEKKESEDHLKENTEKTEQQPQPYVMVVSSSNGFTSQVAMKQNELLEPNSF
# Method in brief: as §1
# EHF = target: T3, EHF (Homo sapiens, UniProt Q9NZC4 1-300)
# T3 sequence: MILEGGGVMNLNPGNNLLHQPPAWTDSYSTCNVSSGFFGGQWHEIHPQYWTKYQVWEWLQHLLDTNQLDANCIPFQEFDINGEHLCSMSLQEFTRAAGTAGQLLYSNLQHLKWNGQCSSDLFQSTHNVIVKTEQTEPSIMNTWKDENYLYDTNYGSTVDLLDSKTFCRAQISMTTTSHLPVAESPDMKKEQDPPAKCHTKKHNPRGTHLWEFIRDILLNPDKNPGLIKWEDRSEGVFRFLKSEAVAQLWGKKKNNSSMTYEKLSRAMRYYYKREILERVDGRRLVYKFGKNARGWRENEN
# Method in brief: as §1
# SPIB = SPIB (Homo sapiens, UniProt Q01892 1-262)
# SPIB, sequence (Q01892 whole entry): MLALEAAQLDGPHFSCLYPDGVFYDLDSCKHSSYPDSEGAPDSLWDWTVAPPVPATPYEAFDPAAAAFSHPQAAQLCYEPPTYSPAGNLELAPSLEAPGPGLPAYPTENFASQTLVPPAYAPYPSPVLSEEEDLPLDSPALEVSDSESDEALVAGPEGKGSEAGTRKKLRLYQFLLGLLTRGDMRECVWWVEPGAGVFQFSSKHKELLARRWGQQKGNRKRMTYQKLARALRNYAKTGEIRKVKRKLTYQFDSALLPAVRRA
# Method in brief: as §1
# ELK3 = target: T4, ELK3 (Homo sapiens, UniProt P41970 1-407)
# T4 sequence: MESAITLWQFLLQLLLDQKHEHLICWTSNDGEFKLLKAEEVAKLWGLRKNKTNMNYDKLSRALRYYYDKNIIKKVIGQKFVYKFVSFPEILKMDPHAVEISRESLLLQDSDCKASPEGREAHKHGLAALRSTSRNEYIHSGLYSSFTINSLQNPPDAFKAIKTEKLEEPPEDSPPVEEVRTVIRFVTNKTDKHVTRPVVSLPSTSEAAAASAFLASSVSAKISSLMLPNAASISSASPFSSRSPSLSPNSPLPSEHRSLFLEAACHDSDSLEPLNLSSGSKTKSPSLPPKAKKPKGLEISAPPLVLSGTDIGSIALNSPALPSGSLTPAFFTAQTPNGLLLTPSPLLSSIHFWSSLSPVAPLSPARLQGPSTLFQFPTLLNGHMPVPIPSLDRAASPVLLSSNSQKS
# Method in brief: as §1
# FEV = target: T5, FEV (Homo sapiens, UniProt Q99581 1-238)
# T5 sequence: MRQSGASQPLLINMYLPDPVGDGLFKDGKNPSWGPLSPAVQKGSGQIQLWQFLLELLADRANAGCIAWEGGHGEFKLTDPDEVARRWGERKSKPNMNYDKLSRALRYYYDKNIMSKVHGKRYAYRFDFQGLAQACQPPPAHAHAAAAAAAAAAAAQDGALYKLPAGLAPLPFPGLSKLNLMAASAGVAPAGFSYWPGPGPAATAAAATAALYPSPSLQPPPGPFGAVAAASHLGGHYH
# Method in brief: as §1
# ETV5 = ETV5 (Homo sapiens, UniProt P41161 1-510)
# ETV5, sequence (P41161 whole entry): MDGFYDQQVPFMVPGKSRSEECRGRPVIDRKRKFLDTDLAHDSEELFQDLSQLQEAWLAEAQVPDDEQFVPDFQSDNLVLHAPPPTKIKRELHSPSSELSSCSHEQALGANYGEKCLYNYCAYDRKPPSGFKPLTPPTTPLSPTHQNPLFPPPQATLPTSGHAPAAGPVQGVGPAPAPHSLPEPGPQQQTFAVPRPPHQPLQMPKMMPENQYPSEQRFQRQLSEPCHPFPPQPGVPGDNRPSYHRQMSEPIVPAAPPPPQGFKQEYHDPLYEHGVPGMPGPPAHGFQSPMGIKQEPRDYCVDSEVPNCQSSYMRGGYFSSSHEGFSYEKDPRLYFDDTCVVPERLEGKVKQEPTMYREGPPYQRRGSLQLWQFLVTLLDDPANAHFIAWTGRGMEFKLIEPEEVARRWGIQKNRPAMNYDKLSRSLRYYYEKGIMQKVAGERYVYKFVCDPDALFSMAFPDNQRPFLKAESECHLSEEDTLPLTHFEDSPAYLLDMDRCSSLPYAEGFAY
# Method in brief: as §1
# SPIC = target: T6, SPIC (Homo sapiens, UniProt Q8N5J4 1-248)
# T6 sequence: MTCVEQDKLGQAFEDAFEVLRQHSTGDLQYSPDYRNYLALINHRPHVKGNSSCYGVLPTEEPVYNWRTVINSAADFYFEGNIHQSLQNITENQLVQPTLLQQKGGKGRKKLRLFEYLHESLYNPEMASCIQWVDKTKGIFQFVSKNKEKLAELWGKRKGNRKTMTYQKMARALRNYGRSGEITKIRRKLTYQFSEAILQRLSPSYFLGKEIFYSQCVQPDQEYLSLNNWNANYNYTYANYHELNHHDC
# Method in brief: as §1
# ELF4 = ELF4 (Homo sapiens, UniProt Q99607 1-663)
# ELF4, sequence (Q99607 whole entry): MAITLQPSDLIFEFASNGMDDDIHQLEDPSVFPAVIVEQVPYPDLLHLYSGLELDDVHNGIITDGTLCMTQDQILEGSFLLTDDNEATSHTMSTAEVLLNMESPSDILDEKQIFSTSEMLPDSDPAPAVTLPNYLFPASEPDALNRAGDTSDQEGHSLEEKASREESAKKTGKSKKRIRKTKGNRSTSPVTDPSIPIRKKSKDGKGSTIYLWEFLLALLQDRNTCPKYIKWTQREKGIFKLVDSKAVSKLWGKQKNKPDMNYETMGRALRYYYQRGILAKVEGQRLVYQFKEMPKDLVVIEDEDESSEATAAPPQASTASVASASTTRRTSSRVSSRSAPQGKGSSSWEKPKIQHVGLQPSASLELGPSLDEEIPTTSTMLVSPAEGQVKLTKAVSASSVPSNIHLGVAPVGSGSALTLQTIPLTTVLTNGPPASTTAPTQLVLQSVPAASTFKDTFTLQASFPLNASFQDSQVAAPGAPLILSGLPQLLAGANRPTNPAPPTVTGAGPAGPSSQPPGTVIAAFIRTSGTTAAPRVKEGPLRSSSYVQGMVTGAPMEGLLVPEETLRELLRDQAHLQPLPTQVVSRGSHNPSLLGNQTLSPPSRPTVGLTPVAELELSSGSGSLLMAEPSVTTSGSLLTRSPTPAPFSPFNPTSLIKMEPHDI
# Method in brief: as §1
# ETV1 = ETV1 (Homo sapiens, UniProt P50549 1-477)
# ETV1, sequence (P50549 whole entry): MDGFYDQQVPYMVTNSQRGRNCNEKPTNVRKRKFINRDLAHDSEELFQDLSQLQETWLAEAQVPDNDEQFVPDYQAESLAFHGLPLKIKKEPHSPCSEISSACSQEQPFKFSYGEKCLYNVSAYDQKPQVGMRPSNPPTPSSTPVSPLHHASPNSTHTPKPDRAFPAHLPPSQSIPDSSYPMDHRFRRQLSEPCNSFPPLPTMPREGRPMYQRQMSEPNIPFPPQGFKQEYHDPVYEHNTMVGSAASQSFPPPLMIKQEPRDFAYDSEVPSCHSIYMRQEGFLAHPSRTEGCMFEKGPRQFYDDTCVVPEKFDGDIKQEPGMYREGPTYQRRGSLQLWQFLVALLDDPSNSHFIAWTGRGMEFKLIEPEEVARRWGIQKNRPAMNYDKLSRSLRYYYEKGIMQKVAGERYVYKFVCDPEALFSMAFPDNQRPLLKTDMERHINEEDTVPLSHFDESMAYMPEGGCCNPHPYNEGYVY
# Method in brief: as §1
# ERF = target: T7, ERF (Homo sapiens, UniProt P50548 1-548)
# T7 sequence: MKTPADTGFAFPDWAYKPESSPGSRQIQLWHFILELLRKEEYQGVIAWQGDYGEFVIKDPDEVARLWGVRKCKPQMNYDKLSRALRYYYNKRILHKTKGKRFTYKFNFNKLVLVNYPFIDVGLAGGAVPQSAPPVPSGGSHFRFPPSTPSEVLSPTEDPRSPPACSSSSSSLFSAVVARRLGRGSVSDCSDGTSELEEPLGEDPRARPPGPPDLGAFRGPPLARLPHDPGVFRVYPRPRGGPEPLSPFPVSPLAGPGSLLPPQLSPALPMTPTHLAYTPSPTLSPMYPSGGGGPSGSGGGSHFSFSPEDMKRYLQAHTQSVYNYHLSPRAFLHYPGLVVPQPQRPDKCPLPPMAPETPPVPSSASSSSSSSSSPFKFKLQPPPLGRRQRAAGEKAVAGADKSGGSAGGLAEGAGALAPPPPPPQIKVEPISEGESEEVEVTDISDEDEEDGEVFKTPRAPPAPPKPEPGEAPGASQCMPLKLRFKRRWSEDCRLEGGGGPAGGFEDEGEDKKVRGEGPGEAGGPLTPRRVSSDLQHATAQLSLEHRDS
# Method in brief: as §1
# ETV3L = target: T8, ETV3L (Homo sapiens, UniProt Q6ZN32 1-361)
# T8 sequence: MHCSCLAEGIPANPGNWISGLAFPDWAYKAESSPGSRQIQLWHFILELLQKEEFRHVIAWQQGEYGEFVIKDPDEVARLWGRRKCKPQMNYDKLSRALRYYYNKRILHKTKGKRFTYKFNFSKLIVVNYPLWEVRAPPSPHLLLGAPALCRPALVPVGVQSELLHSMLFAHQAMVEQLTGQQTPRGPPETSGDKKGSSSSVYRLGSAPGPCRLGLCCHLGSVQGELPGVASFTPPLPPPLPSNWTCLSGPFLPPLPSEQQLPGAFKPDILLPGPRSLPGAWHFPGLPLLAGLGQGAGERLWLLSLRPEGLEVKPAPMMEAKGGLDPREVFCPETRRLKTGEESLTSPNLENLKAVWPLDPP
# Method in brief: as §1
# ETS2 = target: T9, ETS2 (Homo sapiens, UniProt P15036 1-469)
# T9 sequence: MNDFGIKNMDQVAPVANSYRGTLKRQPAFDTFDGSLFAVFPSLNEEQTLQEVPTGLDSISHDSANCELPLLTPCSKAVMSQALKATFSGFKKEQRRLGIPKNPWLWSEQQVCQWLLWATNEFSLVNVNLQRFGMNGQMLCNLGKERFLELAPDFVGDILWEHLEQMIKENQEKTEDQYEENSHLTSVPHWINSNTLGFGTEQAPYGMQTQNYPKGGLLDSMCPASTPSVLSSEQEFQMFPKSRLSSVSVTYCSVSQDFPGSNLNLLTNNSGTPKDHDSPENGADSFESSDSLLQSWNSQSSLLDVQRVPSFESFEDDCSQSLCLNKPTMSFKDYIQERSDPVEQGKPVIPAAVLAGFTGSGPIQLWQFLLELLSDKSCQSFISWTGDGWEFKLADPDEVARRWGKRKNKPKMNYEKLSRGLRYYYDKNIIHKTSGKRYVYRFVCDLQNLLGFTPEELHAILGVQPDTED
# Method in brief: as §1
# ETV3 = target: T10, ETV3 (Homo sapiens, UniProt P41162-2 1-143)
# T10 sequence: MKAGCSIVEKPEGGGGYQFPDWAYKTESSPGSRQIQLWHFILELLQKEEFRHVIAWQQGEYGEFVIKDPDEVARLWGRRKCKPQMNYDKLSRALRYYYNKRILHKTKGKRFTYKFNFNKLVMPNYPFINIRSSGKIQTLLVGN
# Method in brief: as §1
# ETV6 = ETV6 (Homo sapiens, UniProt P41212 1-452)
# ETV6, sequence (P41212 whole entry): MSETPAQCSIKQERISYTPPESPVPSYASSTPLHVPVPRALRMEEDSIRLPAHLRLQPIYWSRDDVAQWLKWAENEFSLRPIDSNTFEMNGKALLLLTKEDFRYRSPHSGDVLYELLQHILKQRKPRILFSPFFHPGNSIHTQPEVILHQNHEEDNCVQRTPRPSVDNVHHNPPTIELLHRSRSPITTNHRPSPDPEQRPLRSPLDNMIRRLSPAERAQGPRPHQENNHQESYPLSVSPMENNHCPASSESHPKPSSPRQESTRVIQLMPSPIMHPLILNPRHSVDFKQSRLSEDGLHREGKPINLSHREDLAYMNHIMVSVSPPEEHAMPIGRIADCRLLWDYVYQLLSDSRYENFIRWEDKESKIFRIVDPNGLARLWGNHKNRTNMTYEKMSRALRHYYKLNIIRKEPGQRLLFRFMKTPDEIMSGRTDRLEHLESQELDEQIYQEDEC
# Method in brief: as §1
sequence,measurement,setting,value
ACCACA,binding signal,FLI1,"1.05 fold enrichment (6-mer frequency, TF over GST control)"
same,binding signal,ELK1,"1.1 fold enrichment (6-mer frequency, TF over GST control)"
same,binding signal,ELF1,"1.08 fold enrichment (6-mer frequency, TF over GST control)"
same,binding signal,EHF,"1.11 fold enrichment (6-mer frequency, TF over GST control)"
same,binding signal,SPIB,"1.04 fold enrichment (6-mer frequency, TF over GST control)"
same,binding signal,ELK3,"1.14 fold enrichment (6-mer frequency, TF over GST control)"
same,binding signal,FEV,"1.05 fold enrichment (6-mer frequency, TF over GST control)"
same,binding signal,ETV5,"1.03 fold enrichment (6-mer frequency, TF over GST control)"
same,binding signal,SPIC,"1.1 fold enrichment (6-mer frequency, TF over GST control)"
same,binding signal,ELF4,"1.11 fold enrichment (6-mer frequency, TF over GST control)"
same,binding signal,ETV1,"1.09 fold enrichment (6-mer frequency, TF over GST control)"
same,binding signal,ERF,"1.05 fold enrichment (6-mer frequency, TF over GST control)"
same,binding signal,ETV3L,"1.16 fold enrichment (6-mer frequency, TF over GST control)"
same,binding signal,ETS2,"1.06 fold enrichment (6-mer frequency, TF over GST control)"
same,binding signal,ETV3,"1.02 fold enrichment (6-mer frequency, TF over GST control)"
same,binding signal,ETV6,"1.08 fold enrichment (6-mer frequency, TF over GST control)"
